Assay outcomes (PubChem BioAssay)
LEDGF integ inh: blocks HIV-1 LEDGF/p75-dependent DNA integration | hit rate 0.64% among 370,000 | inhibition, % at 3.7 µM | AID 743269 | TR-FRET IN-LEDGF/p75 DNA integration, Eu/Cy5;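 active = inhibition above the screen-wide mean plus 3 SD, cut at about 13% in these data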;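 note: signal is the Cy5 over europium emission ratio at 671 and 618 nm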
MBD2 DNA inh: inhibitors of human MBD2 binding to methylated oligonucleotide | Q9UBB5 | TR-FRET | inhibition, % at 4.4 µM | hit rate 0.31% among 370,000 | AID 686964; in the data active = inhibition above about 13%
PRMT1 inh: PRMT1 (human) inhibition, primary screen. recombinant PRMT1, activity-based probe fluorescence polarization. inhibition, % at 2.79 µM. hit rate 1.3% among 370,000. AID 652257;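 active = inhibition above about 21% made by adding two undisclosed values, limit read from the data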
Target sequence (Q99873 whole entry, looked up): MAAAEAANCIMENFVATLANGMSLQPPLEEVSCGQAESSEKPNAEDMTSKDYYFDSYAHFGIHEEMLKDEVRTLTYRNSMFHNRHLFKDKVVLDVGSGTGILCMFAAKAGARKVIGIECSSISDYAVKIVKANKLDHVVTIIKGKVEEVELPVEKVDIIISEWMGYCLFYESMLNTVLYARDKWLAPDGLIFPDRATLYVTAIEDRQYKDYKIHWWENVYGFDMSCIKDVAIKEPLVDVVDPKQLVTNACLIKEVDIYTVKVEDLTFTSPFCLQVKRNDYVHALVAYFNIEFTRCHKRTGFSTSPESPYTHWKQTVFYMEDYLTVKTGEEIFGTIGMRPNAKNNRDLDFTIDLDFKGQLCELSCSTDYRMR
UHRF1 MBD2 ctr: blocks human UHRF1 binding to methylated DNA | UHRF1 binding to methylated oligo, TR-FRET | inhibition, % at 4.4 µM | hit rate 0.75% among 370,000; in the data active = inhibition above about 21%;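 note: UHRF1 SRA domain binding a hemimethylated CpG hairpin DNA probe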
Of the large screens only hits and unclear results are named; the others gave an inactive call. Only some compounds are listed: those with a hit (about 2.5% of all), similar ones and a draw of the others.

COc1nc(N(C)S(=O)(=O)c2ccc(C)cc2)nc(C)c1Br	none
O=C(CC1C(=O)NCCN1Cc1c(F)cccc1Cl)NCCc1ccccn1 (stereo not given)	UHRF1 MBD2 ctr 26
COc1cc(C=NNC(=O)Cn2nc(C)cc2C)ccc1OC(=O)C1CC1	none
O=C(CC(SCc1ccco1)c1ccc(O)cc1)c1cccs1 (stereo not given)	PRMT1 inh 22
CCn1c(O)c(C=NCc2ccccc2)sc1=S	none
Cc1nc2cc(NC(=O)C3(C)CCCN(C(C)C)C3)ccc2o1 (stereo not given)	none
C/C(=N\Nc1ccc(C(F)(F)F)cn1)c1ccncc1	UHRF1 MBD2 ctr 22
Cc1cc(C)nc(Nc2nc(=O)c3ccccc3s2)n1	PRMT1 inh 44
C[C@@H]1CCCCO[C@@H](CN(C)C(=O)CCC(F)(F)F)[C@@H](C)CN([C@H](C)CO)C(=O)c2cc(NS(=O)(=O)c3cccs3)ccc2O1	UHRF1 MBD2 ctr 22.0
O=C(NC1=C(Nc2ccc(Cl)cc2)C(=O)c2ccccc2C1=O)c1ccccc1	none
CN(C)CCCNc1nc2sc3c(c2c(=O)n1CCc1ccccc1)CCCCC3	none
O=c1cc(CO)[nH]nc1CO	none
O=c1oc(-c2cccs2)nc2sc3c(c12)CCC3	none
COCCN1CC(CNC(=O)c2cc(COc3ccc(C)c(C)c3)on2)CC1=O (stereo not given)	UHRF1 MBD2 ctr 21
Clc1ccc(N=c2ssnc2Cl)nc1	PRMT1 inh 21
CCCCN(C(=O)C1CC1)C1CCS(=O)(=O)C1 (stereo not given)	none
COc1ccc(CCN2C(=O)CCC2(C)c2nnnn2-c2c(C)cccc2C)cc1OC (stereo not given)	UHRF1 MBD2 ctr 22
COc1ccc(NC(=O)/C(Cl)=C(/Cl)S(=O)Cc2ccc(Cl)cc2)cn1 (stereo not given)	PRMT1 inh 32
Cc1cccc(NC2=C(NC(=O)c3ccccc3)C(=O)c3ccccc3C2=O)c1	PRMT1 inh 29
Oc1cccc(C=Nc2cccc3ccccc23)c1O	PRMT1 inh 38
O=S1(=O)c2ccc(N3CCCC3)cc2Oc2ccccc2CN1Cc1cn(Cc2ccccc2C(F)(F)F)nn1	none
C[C@H](O)[C@@H]1CN2CCc3c([nH]c4ccc(-c5ccc6c(c5)OCO6)cc34)[C@@H]2C[C@@H]1N(C)C(=O)Nc1cc(Cl)cc(Cl)c1	none
O=C(CN1C(=O)/C(=C\c2ccco2)SC1=S)Nc1ccc(O)cc1C(=O)O	LEDGF integ inh 63, MBD2 DNA inh 27, PRMT1 inh 43, UHRF1 MBD2 ctr 87
CC1CCCN(C(=O)c2ccc3ncsc3c2)C1 (stereo not given)	PRMT1 inh 24
COCCCn1c(=S)[nH]c2ccc(N3CCOCC3)cc2c1=O	none
COC(=O)[C@]12C[C@H](CC(=O)NCC3CCCCC3)C(=O)N(CCc3ccc(OC)c(OC)c3)C1=C[C@H](C1CCCC1)O[C@@H]2C	none
Cc1nc(C(F)(F)F)ccc1C(=O)N1CCC(C)(C(=O)NS(=O)(=O)C2CC2)C1 (stereo not given)	none
Cc1ccc(OCC(=O)c2cc(C)n(-c3ccccc3)c2C)c([N+](=O)[O-])n1	none
COc1ccc(NC(=O)CSCC(=O)N(C)CC(=O)Nc2c(C)cccc2C)cc1	none
CC(C)c1ccc(S(=O)(=O)N2CCN(CCC(=O)Nc3ccc(N(C)C)cc3)CC2)cc1	MBD2 DNA inh 15, UHRF1 MBD2 ctr 23
CC(=O)OCC1=C(C(=O)O)N2C(=O)C(NC(=O)CCn3nc(C(F)(F)F)c(Br)c3C3CC3)C2SC1 (stereo not given)	PRMT1 inh 25
COC(=O)[C@]12C[C@H](CC(=O)N3CCCCC3)C(=O)N(Cc3ccc4c(c3)OCO4)C1=C[C@H](C(C)(C)C)O[C@@H]2C	none
CCCCn1c(N)c(N(CCOC)C(=O)c2ccc(N(C)S(=O)(=O)c3ccc(C)cc3)cc2)c(=O)[nH]c1=O	none
COC(=O)C[C@H]1CC[C@H]2[C@H](COc3ccc(NS(=O)(=O)c4ccccc4C)cc3C(=O)N2C)O1	none
COc1ccc(-c2nc3c(C)cc(Br)cn3c2CC(C)(C)C)cc1OC	none
Cc1ccc(S(=O)(=O)N2CCC(C(=O)Nc3nnc(-c4ccc(F)cc4)s3)CC2)cc1	UHRF1 MBD2 ctr 25
COc1ccccc1NC(=O)c1sc2nc(N3CCOCC3)c3c(c2c1N)CCCC3	none
O=C(NCc1ccccc1)c1cc(C2CCCCN2C(=O)c2ccccc2)on1 (stereo not given)	none
CC(C)CCn1c(COc2ccccc2)n[nH]c1=S	UHRF1 MBD2 ctr 21
CCCCN(C(=O)c1ccc(Cl)c([N+](=O)[O-])c1)c1c(N)n(CCC)c(=O)[nH]c1=O	UHRF1 MBD2 ctr 29
O=c1oc2ccc(NS(=O)(=O)c3cccc4cccnc34)cc2s1	PRMT1 inh 77
Nc1ccc(S(=O)(=O)c2cc(O)c3ccccc3c2O)cc1	PRMT1 inh 24
O=C(O)CCC(=O)N1CCN(c2ncccn2)CC1	none
Cn1cnc([N+](=O)[O-])c1S(=O)(=O)Oc1cccc2ccccc12	PRMT1 inh 23
COc1ccc(CCN2C(=O)COc3ccccc3C2C(=O)NCc2ccccc2)cc1OC (stereo not given)	UHRF1 MBD2 ctr 23
C#CCN(C(=O)CC1C(=O)NCCN1C/C=C/c1ccccc1)C1CCCCC1 (stereo not given)	UHRF1 MBD2 ctr 44
CCOC(=O)c1cc(-c2ccccc2)sc1NC(=O)CN1C(=O)NC(CC)(c2ccc(F)cc2)C1=O (stereo not given)	UHRF1 MBD2 ctr 24
COC(=O)[C@]12C[C@H](CC(=O)NCC3CCCCC3)C(=O)N(CCc3ccc(OC)c(OC)c3)C1=C[C@H](C(C)(C)C)O[C@@H]2C	UHRF1 MBD2 ctr 23
N#Cc1ccc(C(C(=O)NC2CCCCC2)n2c(=O)c(-c3cc4ccccc4[nH]3)nc3ccccc32)cc1 (stereo not given)	none
O=C(Nn1cnnc1)c1ccc([N+](=O)[O-])cc1Cl	none
COc1cccc(OC)c1C(=O)NCCc1ccccc1	none
COC(=O)C1=C2SC(C)C(=O)N2C(N)=C(C#N)C1c1ccc(OC)c(OC)c1 (stereo not given)	none
O=C(O)c1cccc(Cn2c(Cl)c(/C=N/NC(=O)c3ccccc3)sc2=O)c1	none
O=C(CCl)Nc1cc2[nH]c(=O)[nH]c2cc1Br	none
Oc1cccc(C=NCc2ccccc2)c1O	LEDGF integ inh 65, PRMT1 inh 36
O=C(Cc1coc2cc(O)ccc12)N1CCN(S(=O)(=O)c2ccc(Br)cc2)CC1	none
COc1ccc(NS(=O)(=O)c2ccc(N3CCCC3)c(NC(=S)Nc3cccc(C)c3C)c2)cc1	none
Cc1ccc(/C=C2\SC(=S)N(CC3CCCO3)C2=O)o1 (stereo not given)	PRMT1 inh 23
CC(Cc1c[nH]c2ccccc12)C(=O)O (stereo not given)	UHRF1 MBD2 ctr 23
Cc1cccc(C)c1NC(=O)CN(C)C(=O)CC1CC2CCC1C2 (stereo not given)	none
